Among the data in PubChem BioAssay (NCI) are growth inhibition values, retold here.

Compounds without any hit were thinned out: in the full panel of roughly 79,000, 15% have a hit. Values without a mark were called inactive. Active and inactive are the calls of the source. Cut-off read from the data, not from the text of the source: active = growth inhibition above about 70%; inactive = the rest.

The test can be described thus: NCI Yeast Anticancer Drug Screen. Data for the rad50 strain (AID 155).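 Note: 0% = growth of vehicle-only cultures of the same strain.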 The note with it: S. cerevisiae rad50 strain growth inhibition; at 50.0 µM; stronger effect = higher value. An outline of the steps:
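Inhibition values express reduced yeast growth in compound-treated cultures relative to vehicle-treated controls.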
Take `Nc1cccnc1`: the growth inhibition was -29.1%. In the case of `CCC1C2Cc3ccc(O)cc3C1(CC)CCN2C` (centres undefined) it was 10.6%. In the case of `CC(=O)Nc1cc(Cl)c([N+](=O)[O-])cc1C` it was -14.9%. In the case of `O=[As](c1ccccc1)(c1ccccc1)c1ccc(Br)cc1` it was 31.1%. Consider `CCC(CCl)NC(CC(C)C)CC(C)C` (centres undefined), for which the growth inhibition was -1.95%. The result for `NC(=O)C[CH2][Sn]([Cl])([Cl])[CH2]CC(N)=O` reads -5.65%. In the case of `O=C(CCSCCC(=O)N/N=C/c1ccc(N(CCCl)CCCl)cc1)N/N=C\c1ccc(N(CCCl)CCCl)cc1` it was 7%; in that of `OCCN=Cc1c[nH]c2ccccc12`, -49.9%; in that of `COc1ccc(CCN)c(OC)c1`, -11.2%. The result for `NP(=O)(Oc1cccc2c(OP(N)(=O)N(CCCl)CCCl)cccc12)N(CCCl)CCCl` (centres undefined) reads 6.95%; that for `CCCC[C@@H]1CCN2C[C@@H](O)[C@@H](O)[C@@H]2[C@H]1O`, -2.4%; that for `Nc1ccc(C(=O)O)c([As](O)O)c1`, -6.95%.

Take `c1cc(C2N3CCCN2CC3)ccn1` (centres undefined): the growth inhibition was 10%.

Take `CCN(CC)C(=S)Cl`: the growth inhibition is -35.4%. The result for `COC(=O)C1c2cc(OC)c(OC)cc2C(=O)N2CCc3cc4c(cc3C12)OCO4` (centres undefined) reads 15.8%; that for `ClCCN(CCCl)c1ccc2c(c1)Cc1cc(Br)ccc1-2`, 15%. The result for `COc1cccc2c1C(=O)c1c(O)c3c(c(O)c1C2=O)C[C@@](O)(C(=O)CO)C[C@@H]3OC1CC(N2CCOCC2C#N)C(O)C(C)O1` (some centres undefined) reads 90.1% (active); that for `CCC(=O)[O-].CCC(=O)[O-].N.N.N.N.[Co+3].[O-][Cl+3]([O-])([O-])[O-]`, -9.55%; that for `O=C(Cl)c1ccc[nH]1`, -0.95%. In the case of `COc1ccc(C(=O)/C=C/c2ccccc2)cc1` it was 2.05%; in that of `CN1CN(c2ccccc2)C2(CCN(CCCCCCF)CC2)C1=O`, -5.55%; in that of `CC(=O)OC1CCC2(C)C(CCC3C2CCC2(C)C(c4ccc(=O)oc4)C(OC(C)=O)CC32O)C1` (centres undefined), 45.5%. On to `ClCCN(CCCl)c1ncnc2c1ncn2Cc1ccccc1`, for which the growth inhibition was 2.9%. In the case of `OC1(c2ccccc2)C2CCN(CC2)C1CN1CCOCC1` (centres undefined) it was -23.6%.

Regarding `Fc1ccc(N=C=S)cc1`, the growth inhibition is -28.1%. The result for `CCC[CH2][Sn]([CH2]CCC)([CH2]CCC)[CH2]CCNCCCN(C)C` reads 99.3% (active); that for `CCC(Cl)COP(=O)(OCC(Cl)CC)C(CC)OP(=S)(OCC(Cl)CC)OCC(Cl)CC` (centres undefined), 16.6%; that for `NP(=O)(OCCC(OCc1ccccc1)OCc1ccccc1)N(CCCl)CCCl` (centres undefined), 54.6%.

Turning to `C[Si](C)(C)CN(N=O)C(N)=O`, the growth inhibition is 1.55%. In the case of `Cc1cc(C(C)(C)C)ccc1O` it was 27.4%; in that of `Cc1ncc(CNC(=O)N(CCCl)N=O)c(N)n1`, 0.45%; in that of `COc1ccc(Oc2cc3c(cc2OC)CCN(C)C3)cc1`, 15.9%. Regarding `O=C(C[n+]1ccccc1)C1CCCC2CC3CCCCC3CC21` (centres undefined), the growth inhibition was 1.9%. The result for `CC(=O)[CH-]C(C)=O.CC(=O)[CH-]C(C)=O.CC(=O)[CH-]C(C)=O.[Cl-].[Hf+4]` reads 3.85%; that for `O=C(NCC(O)CO)c1c([N+](=O)[O-])ccc(N(CCCl)CCCl)c1[N+](=O)[O-]` (centres undefined), -11.2%; that for `N=C(N)n1cc(/C=N/N=C(N)N)cn1`, -4.4%. Consider `CCCCC(C(=O)NN)P(=O)(OCC)OCC` (centres undefined), for which the growth inhibition was -0.9%. The result for `OCCSCSCCO` reads -5.8%; that for `CCC[P+](CCC)(CCC)CCCCCCCCCC[P+](CCC)(CCC)CCC`, -2.65%.
